Source: PubChem BioAssay

target: Follistatin (Homo sapiens) (UniProt P19883); experiment: FST protein binding to printed compounds – biochemical, small-molecule microarray, 635/667 nm fluorescence, primary screen (AID 1132); details: 635 nm fluorescence, higher = more signal
Sequence (P19883 whole entry, looked up): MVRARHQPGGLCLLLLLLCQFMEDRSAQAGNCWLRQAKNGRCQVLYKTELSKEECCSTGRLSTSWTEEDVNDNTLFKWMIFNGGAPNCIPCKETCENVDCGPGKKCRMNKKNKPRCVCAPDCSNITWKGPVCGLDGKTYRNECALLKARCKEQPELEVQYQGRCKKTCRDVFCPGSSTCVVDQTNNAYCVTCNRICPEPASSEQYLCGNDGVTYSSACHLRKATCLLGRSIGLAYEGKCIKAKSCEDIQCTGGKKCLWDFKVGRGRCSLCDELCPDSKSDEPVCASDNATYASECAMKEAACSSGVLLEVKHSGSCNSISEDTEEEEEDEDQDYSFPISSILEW

Compound | composite z-score
C=CCc1cccc([C@@H]2[C@@H](C)CC[C@H]3C(=O)N4[C@H](c5cccc(CC=C)c5)[C@@H](C)CC[C@H]4C(=O)N23)c1 | 1.28
CCCCCCc1nc(C2CC2)c(C)c2c1[Si](C(C)C)(C(C)C)OC2 | -0.0256
CC(C)(C)OC(=O)CC[C@]1(C(=O)NCCN2CCOCC2)N=C(c2ccc(OCCCO)cc2)O[C@H]1c1ccccc1CN=[N+]=[N-] | -0.651
CCOC(=O)C[C@H]1[C@H](OC(=O)c2ccccc2-c2ccccc2)[C@@H](NC(=O)c2ccc(-c3ccccc3)cc2)c2cc(OCCCO)ccc2N1C(=O)Cc1ccc(OC)cc1 | 0.362
C=CCN1C(=O)[C@@]2(Cc3ccccc3)N=C(c3ccc(OCCCO)cc3)O[C@H]2c2ccccc21 | 1.39
C=CCC(OC(C)=O)[C@@H]1[C@@H](N(Cc2cc3ccccc3o2)C(=O)c2ccc(C)cc2)c2cc(OCCCO)ccc2N1C(=O)c1ccc2ccccc2n1 (stereo partly specified) | 0.573
C=C(C(=O)CC[C@H](OC(=O)c1ccccc1-c1ccccc1C(=O)O)c1ccc(CO)o1)C(C)C | 1.27
O=C(CS)NCCCCCNC(=O)[C@H]1C[C@H]2C(=O)N3CCC[C@H]3C(=O)N2[C@H]1c1ccc(O)cc1 | 0.927
N#Cc1ccc(NN2C(C(O)CCc3ccccc3)C=CC3C(=O)N(c4ccccc4)C(=O)C32)cc1 (stereo unspecified) | 0.353
O=[N+]([O-])c1ccc(C[n+]2ccc3ccc(O)cc3c2)o1 | 1.04
Cc1ccc(S[C@]2(C(=O)NC(C)C)CC(=O)N(Cc3cc(C(F)(F)F)cc(C(F)(F)F)c3)[C@@H]2c2ccc(CO)cc2I)cc1 | 0.623
